TEAD-YAP block = TEAD-YAP interaction inhibition; 640,000 compounds, 1.4% hits; HEK-TIYL cells, TEAD-Gal4/YAP UAS-luciferase luminescence; inhibition, % at 9.12 µM; in the data active = inhibition above about 32%
FBW7 act = human FBW7 E3 ligase activation, primary screen. 650,000 compounds, 0.13% hits. normalized activity (activation), % at 26.1 µM. Q969H0. AID 1259310. AlphaScreen FBW7–phospho-cyclin E peptide binding, activator screen; in the data active = normalized activity above about 1.9%;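 note: purified mutant Fbw7 with reduced substrate affinity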
MITF inh = human MITF inhibition, primary screen | AID 1259374 | AlphaScreen MITF homodimerization, bead proximity signal | inhibition, % at 2.6 µM | 650,000 compounds, 0.91% hits; in the data active = inhibition above about 50%
Target sequence (O75030 whole entry, looked up): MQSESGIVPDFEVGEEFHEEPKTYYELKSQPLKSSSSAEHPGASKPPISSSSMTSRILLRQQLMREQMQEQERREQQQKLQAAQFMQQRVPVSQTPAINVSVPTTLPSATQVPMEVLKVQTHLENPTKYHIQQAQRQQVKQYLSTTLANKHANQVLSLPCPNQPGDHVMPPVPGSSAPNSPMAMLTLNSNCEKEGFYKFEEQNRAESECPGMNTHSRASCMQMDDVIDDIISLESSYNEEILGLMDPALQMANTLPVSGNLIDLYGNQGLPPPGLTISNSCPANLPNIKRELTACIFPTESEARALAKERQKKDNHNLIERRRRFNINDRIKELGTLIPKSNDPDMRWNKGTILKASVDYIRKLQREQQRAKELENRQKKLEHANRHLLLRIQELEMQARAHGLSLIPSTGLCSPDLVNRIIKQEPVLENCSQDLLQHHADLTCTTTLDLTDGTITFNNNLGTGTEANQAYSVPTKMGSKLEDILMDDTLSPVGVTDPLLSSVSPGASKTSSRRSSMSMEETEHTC
GPR151 activ = activates the human receptor GPR151. PathHunter beta-arrestin GPR151 cells, luminescence. Q8TDV0. AID 1508602. 650,000 compounds, 1% hits. activation, % at 11.2 µM; in the data active = activation above about 4.9%
Of the large screens only hits and unclear results are named; the others gave an inactive call. A selection: hits, their analogues and other compounds. The true share with any hit is near 3.4%.

CCCOc1ccc2nc(NC(=O)OC)[nH]c2c1	TEAD-YAP block 34
Cc1ccc(NC(=O)Cn2c(-n3nc(C)cc3C)nc(C)cc2=O)cc1	TEAD-YAP block 42.6
O=C(O)c1ccc(/C=C2\SC(=S)N(Cc3ccco3)C2=O)cc1	none
COc1ccc(O)c(/C=N/NC(=S)Nc2cccnc2)c1	MITF inh 91
CC(C)n1cnc2c(NCc3nc4ccccc4[nH]3)nc(N3CCN(c4ccccn4)CC3)nc21	TEAD-YAP block 72
CCOc1cc(S(=O)(=O)n2ccnc2)ccc1Br	none
Oc1ccc(/C=N/n2c(-c3ccncc3)n[nH]c2=S)cc1O	MITF inh 63
COc1cc(/C=C2\C(=O)ON=C2C)ccc1OCCc1ccccc1	TEAD-YAP block 38.1
CCC(C)NCCOCCOc1ccc(C)cc1 (configuration not stated)	none
Oc1c(C(c2ccc(Cl)cc2)N2CCOCC2)ccc2cccnc12 (configuration not stated)	TEAD-YAP block 78
Nn1c(SCc2cc(=O)oc3cc(O)c(O)cc23)nnc1-c1ccncc1	MITF inh 85
CCCCN(C)S(=O)(=O)c1cc(C(=O)Nc2cccc(Cl)c2)ccc1F	none
Cc1cc(NC(c2cccc([N+](=O)[O-])c2)c2ccc3cccnc3c2O)no1 (configuration not stated)	TEAD-YAP block 86.3
COCc1ccc([C@@H]2C[C@H]3CN(C4Cc5ccccc5C4)C(=O)[C@]34CCCN24)o1	none
O=C(COc1ccc(Br)cc1)Nc1ccccn1	TEAD-YAP block 61.6
CCN(CC)C(=O)C1CCCN(c2nc(C)cc(NCc3cccc(C(F)(F)F)c3)n2)C1 (configuration not stated)	TEAD-YAP block 35
COCCN1CCN(c2c(C)c(C)nc3c(-c4ccc(F)cc4)c(C)nn23)CC1	none
CCN(CC)S(=O)(=O)c1ccc2c(c1)c(=O)c(C(=O)N(C)CC(OC)OC)cn2C	none
COc1ccccc1N1CCN(C(=O)c2cc(OC)c(OC)c(OC)c2)CC1	TEAD-YAP block 64.3
Cc1ccc(Nc2nc(CSc3nnnn3-c3ccccc3)cs2)cc1	none
CC(C)(C)c1ccc(-c2nc3ccccc3c(=O)o2)cc1	TEAD-YAP block 53
O=C(CCc1ccccc1)NC(c1ccc2c(c1)OCO2)c1ccc2cccnc2c1O (configuration not stated)	TEAD-YAP block 83
CCC(=O)Nc1ccc(-c2cn3ccccc3n2)cc1	TEAD-YAP block 40
CC(C)n1c(O)c(N=NC(=O)Cc2csc(N3CCOCC3)n2)c2ccccc21	TEAD-YAP block 82
CN(C)c1cccc(Nc2nccc(Nc3ccc(N4CCOCC4)cc3)n2)c1	TEAD-YAP block 39.1
O=C(CSc1nnc(-c2ccncc2)o1)c1ccc(Br)cc1	none
COc1cc(/C=C2/N=C(c3ccc(Cl)cc3)OC2=O)cc(Br)c1OC(C)=O	none
CCCc1[nH]n(-c2ccc(F)cc2)c(=O)c1C=NCc1ccco1	none
CC(C)(C)c1ccc(NC(=O)C2CCCN2C(=O)Nc2ccc(F)cc2)cc1 (configuration not stated)	none
COc1cccc2c1C(=O)c1c(O)c3c(c(O)c1C2=O)C[C@@](O)(C(=O)CO)C[C@@H]3O[C@H]1C[C@H](N)[C@H](O)[C@H](C)O1	TEAD-YAP block 92
O=C1c2ccccc2NC2(C(=O)N(Cc3ccccc3)c3ccccc32)N1C1CC1 (configuration not stated)	none
COc1ccc(CN2CCN(C(=O)c3ccccc3F)CC2)cc1OCc1ccccc1	none
Clc1ccccc1Nc1nccn2c(-c3ccc4[nH]ccc4c3)cnc12	none
CCOC(=O)c1c(NC(=O)CSc2nnc(CNC(=O)c3cccc(OC)c3)n2-c2ccc(Br)cc2)sc2c1CCC2	none
Cc1nc2sccn2c1C(=O)N1CCCC1	none
Cc1ccccc1Cn1nc(C)c(NC(=O)c2cc(C3CC3)on2)c1C	FBW7 act 2.1
COc1cc(/C=C2/SC(=S)N(CCCC(=O)O)C2=O)ccc1O	TEAD-YAP block 61
COc1ccccc1N1CCN(C(=O)c2nc(SC)ncc2Cl)CC1	TEAD-YAP block 49.2
Cc1cnc(Nc2cccc(N(C)C)c2)nc1Nc1ccc2c(c1)OCO2	TEAD-YAP block 39.8
COc1cc(/C=C2\C(=O)ON=C2C)cc(Br)c1O	MITF inh 81.0
CCOc1ccccc1NS(=O)(=O)c1ccc(OC)cc1	TEAD-YAP block 47
COc1ccc(Cl)cc1NC(=O)c1ccc(F)cc1	FBW7 act 2.3

From PubChem BioAssay
